Data published in PubChem BioAssay.
This is one part of the list. Active and inactive are the calls of the source. Rule as the data show it, unless noted: active = inhibition above about 20%; inactive = the rest.

Columns and labels:
[1] = target: Neuropeptide Y receptor type 2 (Homo sapiens) (UniProt P49146); assay: human Y2 receptor positive modulation or activation – cell-based, confirmation (AID 1539; in the data active = activation above about 33%); conditions: cell-based NPY-Y2 potentiator/agonist assay; at 3.6 µM; active compounds read high
Sequence of Neuropeptide Y receptor type 2 (Homo sapiens) (P49146 whole entry, looked up): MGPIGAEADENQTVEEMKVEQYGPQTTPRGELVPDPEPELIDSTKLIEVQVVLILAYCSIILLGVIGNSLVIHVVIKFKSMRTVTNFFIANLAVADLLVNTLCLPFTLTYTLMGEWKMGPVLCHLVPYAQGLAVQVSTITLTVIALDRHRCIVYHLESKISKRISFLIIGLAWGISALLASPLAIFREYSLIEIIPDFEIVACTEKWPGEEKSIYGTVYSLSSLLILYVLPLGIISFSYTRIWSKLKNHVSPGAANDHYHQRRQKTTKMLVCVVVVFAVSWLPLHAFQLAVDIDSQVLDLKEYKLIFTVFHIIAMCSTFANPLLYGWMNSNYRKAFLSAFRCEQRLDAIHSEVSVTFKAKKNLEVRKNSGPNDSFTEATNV

[2] = target: Neuropeptide Y receptor type 1 (Homo sapiens) (UniProt P25929); assay: human Y1 receptor positive modulation or activation – cell-based, fluorescence, counter-screen for NPY-Y2 potentiator project (AID 1651; in the data active = activation above about 45%;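 also: cells stimulated with submaximal NPY then isoproterenol with phosphodiesterase inhibitor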); conditions: Y1 HEK293-CNG cells, membrane potential fluorescence; at 3.6 µM; active compounds read high
Sequence of Neuropeptide Y receptor type 1 (Homo sapiens) (P25929 whole entry, looked up): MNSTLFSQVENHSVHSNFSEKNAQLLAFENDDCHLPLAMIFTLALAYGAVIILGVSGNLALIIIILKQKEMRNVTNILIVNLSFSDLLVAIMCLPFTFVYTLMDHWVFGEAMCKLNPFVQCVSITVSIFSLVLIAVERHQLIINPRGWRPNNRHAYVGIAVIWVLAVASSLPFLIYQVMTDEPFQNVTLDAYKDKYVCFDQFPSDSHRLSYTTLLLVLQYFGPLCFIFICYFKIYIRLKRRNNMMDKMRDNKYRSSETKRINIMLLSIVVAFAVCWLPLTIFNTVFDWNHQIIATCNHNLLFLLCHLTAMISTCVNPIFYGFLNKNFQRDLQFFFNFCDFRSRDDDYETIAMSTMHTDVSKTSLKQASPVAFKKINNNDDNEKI

[3] = target: Neuropeptide Y receptor type 1 (Homo sapiens) (UniProt P25929); assay: human Y1 receptor agonism, CNGC membrane potential – cell-based, fluorescence, selectivity assay for NPY-Y2 potentiator project (AID 1702;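 active = activation above the mean of DMSO-only control wells plus 3 SD, cut at about 18% in these data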;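 also: cells stimulated with 1 µM isoproterenol plus the PDE inhibitor Ro 20-1724; 0% = isoproterenol with DMSO and no NPY and 100% = 40 nM NPY; Y1 agonists lower the membrane potential dye signal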); conditions: HEK293 Y1-CNGC, at 3.6 µM, active compounds read high
[4] = blockers of isoproterenol-driven CNG channel signal – cell-based, HEK293-CNG parental, membrane potential fluorescence, counter-screen for NPY-Y2 potentiator project (AID 1703;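 active = inhibition above the control-well mean plus 3 SD of those wells, cut at about 22% in these data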;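 also: 0% = DMSO with isoproterenol and 100% = DMSO without isoproterenol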); conditions: isoproterenol cAMP, at 3.6 µM, active compounds read high
[5] = target: Neuropeptide Y receptor type 2 (Homo sapiens) (UniProt P49146); assay: agonism at human Y2 receptor without NPY – cell-based, fluorescence, counter-screen for NPY-Y2 potentiator project (AID 1710;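 active = activation above the mean of solvent-only control wells plus 3 SD, cut at about 10% in these data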;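 also: cells stimulated by isoproterenol with no NPY added so direct agonism is tested; 0% = DMSO with isoproterenol alone and 100% = NPY at EC100 plus isoproterenol; agonism lowers probe fluorescence through less cAMP and CNG channel opening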); conditions: HEK293 Y2/CNGC cells, membrane potential fluorescence, agonist mode; at 3.6 µM; active compounds read high
[6] = reduced OD of T4-infected AddAB+ E. coli – absorbance, E. coli V3065, T4 phage, triplicate, AddAB inhibitor project, confirmation (AID 488942;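 active = mean inhibition above a set limit taken from the earlier primary screen, cut at about 13% in these data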;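 also: higher means less bacterial growth since AddAB block lets phage replicate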); conditions: E. coli V3065 expressing H. pylori AddAB, at 11.9 µM, active compounds read high, T4 phage with gene 2 nonsense mutations
[7] = reduced OD of phage-infected RecBCD+ V66 E. coli – absorbance, mutant T4 phage, counter-screen for AddAB inhibitor project (AID 488955;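 active = mean inhibition above the mean of solvent-only control wells plus 3 SD, cut at about 4% in these data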;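 also: optical density read after an 18 h incubation at 37 °C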); conditions: OD growth, at 11.9 µM, active compounds read high
[8] = bacterial growth inhibitors – absorbance, counter-screen for AddAB inhibitor project, confirmation (AID 488956; in the data active = inhibition above about 25%); conditions: bacterial viability, absorbance (AddAB counterscreen); at 11.9 µM; active compounds read high
[9] = target: Nuclear receptor coactivator 3 (Homo sapiens) (UniProt Q9Y6Q9); assay: NCOA3 GAL4-fusion reporter inhibition – cell-based, luminescence, quadruplicate, confirmation (AID 588792;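 active = mean inhibition over 43.08%, the solvent-only control mean plus 3 SD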;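 also: 0% = DMSO treated cells and 100% = gossypol at 36 µM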); conditions: HEK293 GAL4-SRC3 luciferase reporter, at 3.6 µM, active compounds read high
[10] = system: transactivating tegument protein VP16 (Human herpesvirus 1), Gal4-VP16 luciferase reporter; assay: repression of VP16-driven luciferase reporter – cell-based, luminescence, high throughput, counter-screen for SRC3 inhibitor project (AID 588794; in the data active = inhibition above about 30%); conditions: mammalian cells, at 3.6 µM, active compounds read high
[11] = target: Nuclear receptor coactivator 1 (Homo sapiens) (UniProt Q15788); assay: NCOA1 GAL4-fusion reporter inhibition – cell-based, luminescence, quadruplicate, confirmation (AID 588820;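 active = mean inhibition above 46.68%, the untreated control wells mean plus 3 SD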;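 also: 0% = DMSO wells and 100% = gossypol 36 µM treated wells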); conditions: HEK293 GAL4-SRC1 luciferase reporter, at 3.6 µM, active compounds read high
[12] = repression of VP16-driven luciferase reporter – cell-based, luminescence, high throughput, counter-screen for SRC1 inhibitor project (AID 588824; in the data active = inhibition above about 25%); conditions: cell-based VP16 transactivation luciferase luminescence; at 3.6 µM; active compounds read high
[13] = target: Photoreceptor-specific nuclear receptor (Homo sapiens) (UniProt Q9Y5X4); assay: retest of NR2E3-NCOR disrupting agonists – cell-based, luminescence, CHO-S two-hybrid, confirmation (AID 624378;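 active = average inhibition above a cutoff equal to the mean inhibition of all tested compounds plus one SD, cut at about 70% in these data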;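 also: 0% = DMSO in NR2E3 cells and 100% = DMSO in cells lacking NR2E3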); conditions: CHO-S mammalian two-hybrid NR2E3-NCOR, luciferase luminescence; at 3.98 µM; active compounds read high
Sequence of Photoreceptor-specific nuclear receptor (Homo sapiens) (Q9Y5X4 whole entry, looked up): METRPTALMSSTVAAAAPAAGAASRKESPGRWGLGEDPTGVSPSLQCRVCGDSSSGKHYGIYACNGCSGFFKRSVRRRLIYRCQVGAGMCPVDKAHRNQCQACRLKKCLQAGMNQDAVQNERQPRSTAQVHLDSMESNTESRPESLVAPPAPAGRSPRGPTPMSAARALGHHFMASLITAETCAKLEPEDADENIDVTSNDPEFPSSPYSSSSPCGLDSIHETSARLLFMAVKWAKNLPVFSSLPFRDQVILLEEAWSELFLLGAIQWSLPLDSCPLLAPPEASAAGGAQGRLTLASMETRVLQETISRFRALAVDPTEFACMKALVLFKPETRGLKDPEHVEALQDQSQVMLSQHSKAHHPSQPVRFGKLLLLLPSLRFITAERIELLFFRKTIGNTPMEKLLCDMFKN

[14] = nonselective effects on VP16 transactivation – cell-based, luminescence, CHO-S, high throughput, counter-screen for NR2E3 agonist project, confirmation (AID 624379;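 active = mean inhibition above a cutoff equal to the average over all tested compounds plus one standard deviation, cut at about 70% in these data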;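 also: 0% = DMSO with VP16-transfected cells and 100% = DMSO with cells lacking VP16; higher means less reporter light so more repression of VP16 activity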); conditions: CHO-S GAL4-VP16 luciferase reporter, at 3.98 µM, active compounds read high
[15] = StAR promoter reporter inhibitors, counter-screen for LRH-1 inverse agonist project, cell-based, luminescence, high throughput (AID 651611; in the data active = inhibition above about 28%); conditions: StAR promoter luciferase reporter counterscreen, at 3.6 µM, active compounds read high
[16] = target: Nuclear receptor subfamily 5 group A member 2 (Homo sapiens) (UniProt O00482); assay: NR5A2 activity suppression in reporter cells – cell-based, luminescence, confirmation (AID 651613; in the data active = inhibition above about 42%;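 also: HEK293T cells co-transfected with LRH-1 and StAR promoter luciferase reporter; 0% = vehicle wells and 100% = parental cells lacking receptor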); conditions: cell-based LRH-1 luciferase reporter, inverse agonism; at 3.6 µM; active compounds read high
[17] = target: Steroidogenic factor 1 (Homo sapiens) (UniProt Q13285); assay: inverse agonism at SF1 nuclear receptor – cell-based, luminescence, high throughput, counter-screen for LRH-1 inverse agonist project (AID 651614; in the data active = inhibition above about 44%;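 also: cells cotransfected with StAR promoter reporter and SF1 expression vector; 0% = vehicle on cells with receptor and 100% = vehicle on cells lacking receptor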); conditions: cell-based SF1 luciferase reporter, at 3.6 µM, active compounds read high
[18] = compounds suppressing VP16-driven luciferase signal – cell-based, luminescence, high throughput, counter-screen for LRH-1 inverse agonist project (AID 651615; in the data active = inhibition above about 33%); conditions: Gal4-VP16 luciferase reporter cells, at 3.6 µM, active compounds read high
[19] = reduced OD of V66 E. coli with T4 gene 2 phage – absorbance, RecBCD inhibitor project, confirmation (AID 651982;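 active = mean inhibition over triplicates exceeding the hit threshold derived in the original primary screen, cut at about 11% in these data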); conditions: E. coli V66 + T4 2- phage, growth OD; at 11.9 µM; active compounds read high
[20] = bacterial growth inhibition – absorbance, high throughput, counter-screen for RecBCD inhibitor project (AID 651983);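 also: E. coli strain V66 grown with compound alone and no phage infection; 0% = bacteria with DMSO vehicle only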; conditions: E. coli viability, absorbance (OD) growth; at 11.9 µM; active compounds read high
[21] = reduced optical density, T4-challenged addAB+ bacteria – absorbance, E. coli V3065, T4 phage, counter-screen for RecBCD inhibitor project, confirmation (AID 651984;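 active = mean inhibition above the solvent-only control wells' mean plus 3 SD, cut at about 22% in these data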;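 also: higher means less bacterial growth from phage killing when AddAB is blocked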); conditions: E. coli expressing H. pylori AddAB + T4 phage, OD growth; at 11.9 µM; active compounds read high; gene 2 mutant T4, recBCD-deleted host
[22] = VP16-driven transactivation reporter suppression – cell-based, luminescence, HEK293, counter-screen for COUP-TFII antagonist project (AID 687007; in the data active = inhibition above about 13%); conditions: HEK293 Gal4-VP16 luciferase reporter, at 8.5 µM, active compounds read high
[23] = target: COUP transcription factor 2 (Homo sapiens) (UniProt P24468); assay: retest of COUP-TFII reporter suppressors – cell-based, luciferase reporter, HEK293, triplicate, confirmation (AID 687008;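 active = mean inhibition over three repeats above a set limit taken from the earlier primary screen, cut at about 38% in these data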;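 also: 100% = cells given the luciferase reporter alone without the COUP-TF2 vector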); conditions: HEK293 NGFI-A luciferase reporter, luminescence; at 8.5 µM; active compounds read high
[24] = system: Fam108b (Abhd17b) serine hydrolase [Mus musculus]; assay: inhibition of Fam108b (Abhd17b) hydrolase – biochemical, fluorescence polarization, triplicate, counter-screen for RBBP9 inhibitor project, confirmation (AID 1978;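 active = inhibition above a limit from the primary screen, the mean over all compounds plus 3 SD, cut at about 19% in these data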;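 also: 0% = median of active Fam108b wells and 100% = catalytically dead S170A mutant; inhibitors free the probe so polarization falls as inhibition rises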); conditions: recombinant Fam108b, FP-Rh probe fluorescence polarization; at 9.51 µM; active compounds read high
[25] = target: Bcl-2-like protein 1 (Homo sapiens) (UniProt Q07817); assay: Bcl-xL BH3-peptide displacement, hit confirmation – biochemical, fluorescence polarization, counter-screen for MCL1 inhibitor project (AID 2166;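 active = inhibition above a cutoff equal to the mean inhibition of all tested compounds plus 3 SD, cut at about 30% in these data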); conditions: GST-Bcl-xL / FITC-Bim BH3 peptide FP binding; at 10.9 µM; active compounds read high
Sequence of Bcl-2-like protein 1 (Homo sapiens) (Q07817 whole entry, looked up): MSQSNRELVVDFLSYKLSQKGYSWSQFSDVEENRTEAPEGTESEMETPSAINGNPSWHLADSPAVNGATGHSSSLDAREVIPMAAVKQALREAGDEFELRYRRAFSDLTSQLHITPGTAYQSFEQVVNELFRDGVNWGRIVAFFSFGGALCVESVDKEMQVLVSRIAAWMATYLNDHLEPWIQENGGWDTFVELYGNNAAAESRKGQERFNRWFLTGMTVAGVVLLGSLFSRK

[26] = target: Induced myeloid leukemia cell differentiation protein Mcl-1 (Homo sapiens) (UniProt Q07820); assay: MCL1-BIM peptide interaction disruptors – biochemical, fluorescence polarization, triplicate, confirmation (AID 2168;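 active = inhibition above the average of all tested compounds plus 3 SD, cut at about 40% in these data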;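 also: 0% = DMSO wells and 100% = unlabeled Bim-BH3 control peptide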); conditions: GST-MCL1 / FITC-Bim-BH3 fluorescence polarization; at 10.9 µM; active compounds read high
Sequence of Induced myeloid leukemia cell differentiation protein Mcl-1 (Homo sapiens) (Q07820 whole entry, looked up): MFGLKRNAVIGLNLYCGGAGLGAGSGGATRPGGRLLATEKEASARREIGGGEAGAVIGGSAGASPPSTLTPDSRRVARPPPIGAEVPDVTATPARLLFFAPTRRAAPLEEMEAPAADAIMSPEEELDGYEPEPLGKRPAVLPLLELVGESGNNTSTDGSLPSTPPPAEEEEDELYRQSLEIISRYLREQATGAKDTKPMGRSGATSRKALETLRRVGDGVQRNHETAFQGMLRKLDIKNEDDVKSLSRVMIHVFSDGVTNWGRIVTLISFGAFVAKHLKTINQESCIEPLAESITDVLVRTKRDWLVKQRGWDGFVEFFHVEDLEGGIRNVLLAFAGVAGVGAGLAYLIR

[27] = target: Photoreceptor-specific nuclear receptor (Homo sapiens) (UniProt Q9Y5X4); assay: corepressor-releasing ligands of human NR2E3 – biochemical, TR-FRET, confirmation (AID 2379; in the data active = activation above about 20%); conditions: cell-free NR2E3 corepressor release, 5 h, at 3.98 µM, active compounds read high
[28] = target: Peroxisome proliferator-activated receptor gamma (Homo sapiens) + Nuclear receptor corepressor 2 (Homo sapiens) (UniProt P37231+Q9Y618); assay: agonists of PPARg-NCOR2 corepressor interaction, counter-screen for NR2E3 agonist project, biochemical, TR-FRET (AID 504787); conditions: TR-FRET PPARg-NCOR2 coregulator interaction, at 3.98 µM, active compounds read high;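 also: 0% = DMSO vehicle and 100% = wells without protein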
Sequence of Peroxisome proliferator-activated receptor gamma (Homo sapiens) + Nuclear receptor corepressor 2 (Homo sapiens) (P37231 whole entry, looked up): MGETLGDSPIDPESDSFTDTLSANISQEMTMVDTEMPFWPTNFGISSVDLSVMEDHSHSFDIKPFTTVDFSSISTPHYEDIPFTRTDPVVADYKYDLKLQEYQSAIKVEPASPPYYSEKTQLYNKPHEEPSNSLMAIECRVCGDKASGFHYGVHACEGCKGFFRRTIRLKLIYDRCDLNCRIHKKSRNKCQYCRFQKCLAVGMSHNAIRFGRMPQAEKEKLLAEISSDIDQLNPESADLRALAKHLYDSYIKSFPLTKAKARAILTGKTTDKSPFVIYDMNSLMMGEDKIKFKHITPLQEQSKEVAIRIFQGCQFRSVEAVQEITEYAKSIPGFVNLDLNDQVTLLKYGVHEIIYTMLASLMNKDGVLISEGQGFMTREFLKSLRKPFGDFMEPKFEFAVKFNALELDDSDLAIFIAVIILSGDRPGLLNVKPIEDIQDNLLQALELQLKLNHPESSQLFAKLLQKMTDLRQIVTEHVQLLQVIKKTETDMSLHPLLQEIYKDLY
Sequence of Peroxisome proliferator-activated receptor gamma (Homo sapiens) + Nuclear receptor corepressor 2 (Homo sapiens) (Q9Y618 whole entry, looked up): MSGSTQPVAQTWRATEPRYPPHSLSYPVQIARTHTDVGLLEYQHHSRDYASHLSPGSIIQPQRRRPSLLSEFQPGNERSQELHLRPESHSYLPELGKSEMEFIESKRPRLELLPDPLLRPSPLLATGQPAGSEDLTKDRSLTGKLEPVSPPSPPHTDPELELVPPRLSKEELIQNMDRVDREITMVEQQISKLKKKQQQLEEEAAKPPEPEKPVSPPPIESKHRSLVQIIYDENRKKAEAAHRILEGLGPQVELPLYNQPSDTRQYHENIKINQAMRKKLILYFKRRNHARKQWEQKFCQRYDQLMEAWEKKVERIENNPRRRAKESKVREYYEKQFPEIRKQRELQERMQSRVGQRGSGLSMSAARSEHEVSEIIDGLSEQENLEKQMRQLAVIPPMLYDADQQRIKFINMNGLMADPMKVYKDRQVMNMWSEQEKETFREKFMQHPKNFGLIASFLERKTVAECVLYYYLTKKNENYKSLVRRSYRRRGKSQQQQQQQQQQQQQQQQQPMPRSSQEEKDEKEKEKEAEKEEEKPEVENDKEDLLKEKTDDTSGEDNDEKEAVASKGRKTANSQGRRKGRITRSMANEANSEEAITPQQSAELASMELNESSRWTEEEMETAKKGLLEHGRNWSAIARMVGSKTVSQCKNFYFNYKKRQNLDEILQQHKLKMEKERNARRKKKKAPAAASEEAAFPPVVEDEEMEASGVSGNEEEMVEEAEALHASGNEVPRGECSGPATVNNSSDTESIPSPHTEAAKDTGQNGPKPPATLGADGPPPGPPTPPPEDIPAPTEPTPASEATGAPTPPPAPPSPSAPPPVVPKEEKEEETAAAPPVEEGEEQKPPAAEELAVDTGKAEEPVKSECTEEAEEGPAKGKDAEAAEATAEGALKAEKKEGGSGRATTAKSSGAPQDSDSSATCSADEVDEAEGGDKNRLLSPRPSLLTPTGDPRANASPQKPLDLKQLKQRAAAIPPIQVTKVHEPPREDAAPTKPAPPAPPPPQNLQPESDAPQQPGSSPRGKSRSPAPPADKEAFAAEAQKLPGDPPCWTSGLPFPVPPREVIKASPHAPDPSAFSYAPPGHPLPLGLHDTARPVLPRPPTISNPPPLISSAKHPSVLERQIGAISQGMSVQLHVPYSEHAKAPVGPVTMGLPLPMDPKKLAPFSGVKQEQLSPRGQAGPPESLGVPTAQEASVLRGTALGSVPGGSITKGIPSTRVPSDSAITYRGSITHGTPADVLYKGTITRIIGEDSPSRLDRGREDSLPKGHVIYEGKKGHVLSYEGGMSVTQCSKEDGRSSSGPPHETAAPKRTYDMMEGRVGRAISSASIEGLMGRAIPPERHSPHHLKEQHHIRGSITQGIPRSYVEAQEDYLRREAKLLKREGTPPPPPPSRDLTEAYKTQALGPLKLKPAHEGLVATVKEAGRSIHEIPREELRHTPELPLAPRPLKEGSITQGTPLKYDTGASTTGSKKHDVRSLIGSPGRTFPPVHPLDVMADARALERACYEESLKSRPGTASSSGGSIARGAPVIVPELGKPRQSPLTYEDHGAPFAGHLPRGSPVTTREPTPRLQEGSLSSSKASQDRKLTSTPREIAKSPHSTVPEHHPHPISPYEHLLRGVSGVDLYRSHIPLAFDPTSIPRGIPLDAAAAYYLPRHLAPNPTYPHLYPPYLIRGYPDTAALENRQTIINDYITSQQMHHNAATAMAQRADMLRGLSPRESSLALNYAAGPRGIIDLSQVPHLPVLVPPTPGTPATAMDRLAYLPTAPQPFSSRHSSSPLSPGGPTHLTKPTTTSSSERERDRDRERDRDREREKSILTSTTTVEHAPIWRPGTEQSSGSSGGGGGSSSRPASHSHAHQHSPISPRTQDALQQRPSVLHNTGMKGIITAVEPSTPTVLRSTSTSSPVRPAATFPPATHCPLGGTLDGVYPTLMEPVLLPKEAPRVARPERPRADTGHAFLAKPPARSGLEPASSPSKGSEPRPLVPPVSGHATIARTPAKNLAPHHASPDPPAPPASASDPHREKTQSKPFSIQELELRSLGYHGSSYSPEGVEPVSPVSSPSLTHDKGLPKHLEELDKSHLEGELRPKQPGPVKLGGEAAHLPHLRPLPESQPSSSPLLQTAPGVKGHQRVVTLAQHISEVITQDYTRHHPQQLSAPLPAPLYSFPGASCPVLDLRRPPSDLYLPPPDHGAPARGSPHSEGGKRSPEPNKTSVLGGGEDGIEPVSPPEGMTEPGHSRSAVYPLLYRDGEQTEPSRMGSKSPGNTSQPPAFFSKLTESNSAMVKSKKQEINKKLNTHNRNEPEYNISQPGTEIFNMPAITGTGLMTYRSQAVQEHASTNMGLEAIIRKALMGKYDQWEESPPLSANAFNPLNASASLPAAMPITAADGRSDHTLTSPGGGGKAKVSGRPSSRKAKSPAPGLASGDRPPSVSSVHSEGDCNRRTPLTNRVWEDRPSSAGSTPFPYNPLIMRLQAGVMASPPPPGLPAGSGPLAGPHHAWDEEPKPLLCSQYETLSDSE

[29] = target: Protein-arginine deiminase type-4 (Homo sapiens) (UniProt Q9UM07); assay: protein arginine deiminase 4 blockade, retest – biochemical, fluorescence polarization, confirmation (AID 488796;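 active = mean inhibition across replicates above the hit cutoff set by the earlier primary screen, cut at about 15% in these data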;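 also: inhibitors block active-site labeling by the probe so polarization falls; 0% = PAD4 with probe and DMSO and 100% = probe without PAD4 enzyme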); conditions: recombinant PAD4, RCA probe fluorescence polarization; at 6.36 µM; active compounds read high
[30] = target: Serine protease HTRA1 (Homo sapiens) (UniProt Q92743); assay: confirming inhibition of human HTRA1 – biochemical, fluorescence polarization, confirmation (AID 540248;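 active = mean inhibition over three repeats above a set limit taken from the earlier primary screen, cut at about 37% in these data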;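 also: 0% = HTRA1 with DMSO and 100% = wells lacking HTRA1; inhibitors block probe binding so polarization drops and inhibition rises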); conditions: recombinant HTRA1, FP-rhodamine activity-based probe, at 5.96 µM, active compounds read high
[31] = target: (Lyso)-N-acylphosphatidylethanolamine lipase (Mus musculus) (UniProt Q8VD66); assay: mouse ABHD4 hydrolase blockers, triplicate – biochemical, fluorescence polarization, confirmation (AID 720658;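 active = mean inhibition across replicates above the hit cutoff set in the primary screen, cut at about 30% in these data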;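 also: 0% = wild-type ABHD4 with DMSO and 100% = catalytically dead S159A mutant with DMSO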); conditions: purified mABHD4, FP-Rh probe fluorescence polarization; at 8.92 µM; active compounds read high
[32] = target: Oxysterols receptor LXR-beta (Homo sapiens) (UniProt P55055); assay: nonspecific reporter activation via LXR – cell-based, luminescence, HEK293, H. contortus campaign, counter-screen for hcDAF-12 agonist project, confirmation (AID 743027;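 active = mean percent activation of the reporter above a cutoff set as the average over tested compounds plus their standard deviation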); conditions: HEK293 Gal4-LXR tk-luc reporter, 24 h, at 6.8 µM, active compounds read high, normalized: DMSO 0%, positive control 100%
[33] = system: Nuclear hormone receptor DAF-12 (Haemonchus contortus); assay: hcDAF-12 luciferase reporter activation, retest – cell-based, luminescence, HEK293, lit1-tk-luc, triplicate, confirmation (AID 743032;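 active = mean activation across triplicate tests above the threshold derived from the earlier primary screen, cut at about 5.5% in these data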;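 also: 0% = DMSO only wells and 100% = 3 µM Δ7-dafachronic acid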); conditions: HEK293 hcDAF-12 lit1-tk-luc reporter, at 6.8 µM, active compounds read high, % of Δ7-dafachronic acid response
[34] = target: Galanin receptor type 2 (Homo sapiens) (UniProt O43603); assay: blockers of human galanin receptor 2 – cell-based, confirmation (AID 866; in the data active = inhibition above about 27%;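 also: cells stimulated with galanin at about its EC80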); conditions: GALR2-expressing cells, antagonist mode, at 4 µM, active compounds read high
[35] = nonspecific BLA reporter inhibition – CHO NFAT-bla cells, FRET readout, counter-screen for GALR2 antagonist project, confirmation (AID 867;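 active = inhibition above the mean inhibition across tested compounds plus 3 SD, cut at about 27% in these data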;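 also: 0% = 500 nM thapsigargin stimulated wells and 100% = unstimulated BSA only wells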); conditions: beta-lactamase FRET, thapsigargin-stimulated, at 4.2 µM, active compounds read high
[36] = target: Protein phosphatase methylesterase 1 (Homo sapiens) (UniProt Q9Y570); assay: human PME-1 methylesterase inhibition confirmation – biochemical, fluorescence polarization, FP-Rh probe, triplicate (AID 2171;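 active = inhibition above the hit cutoff set in the earlier primary screen, cut at about 27% in these data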;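 also: 0% = enzyme with DMSO and 100% = wells lacking PME-1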); conditions: recombinant PME-1, FP-Rh probe fluorescence polarization; at 5.9 µM; active compounds read high

O=C(CC(O)(C(F)(F)F)C(F)(F)F)Nc1ccc(Cl)c(Cl)c1
active: activation [5] 11.5% | inhibition [6] 16.9% | inhibition [7] 21.6% | inhibition [9] 58.7% | inhibition [10] 65.2% | inhibition [12] 74.2% | inhibition [13] 99.8% | inhibition [14] 89.7% | inhibition [15] 74.3% | inhibition [16] 102% | inhibition [17] 90.4% | inhibition [18] 88.5% | inhibition [19] 16.8% | inhibition [20] 20.4% | inhibition [21] 22.1% | inhibition [22] 20.4% | inhibition [23] 62.1%
inactive: activation [1] 17% | activation [2] -22.8% | activation [3] -13.7% | inhibition [4] -7.55% | inhibition [8] 16.9% | inhibition [11] 46.4%

CSc1c(SCc2ccccc2)cnn(Cc2ccccc2)c1=O
inactive: inhibition [24] 0.05% | inhibition [25] -5.91% | inhibition [26] -3.67%

O=C(Oc1ccccc1)Oc1ccc2c(c1)oc(=O)c1ccccc12
inactive: activation (reported as inhibition) [27] 1.72% | inhibition [28] 6.42%

CC(=O)c1sc2nc(SCC(=O)N3CCCCC3)[nH]c(=O)c2c1C
inactive: activation (reported as inhibition) [27] 17.4%
active: inhibition [28] 21.1%

Nc1ccc(Nc2ccccc2)cc1
inactive: inhibition [29] 6.93%
active: inhibition [30] 54.5% | inhibition [31] 36.4%

CC(=O)n1c(C=Nc2ccccc2)c(O)c2ccccc21
inactive: activation [32] 0.1% | activation [33] 4.63%

O=C(Nc1ccccc1)c1nnsc1S(=O)(=O)c1ccc(Cl)cc1
active: inhibition [34] 45.8% | inhibition [35] 66.7%

Cc1ccc(/C=N/NC(=O)COc2ccccc2-c2ccccc2)cc1
inactive: inhibition [25] -0.45% | inhibition [26] -3.63%

COc1ccc(C(=O)Nc2ccccc2C(=O)N/N=C/c2ccc(O)c(OC)c2)cc1
active: inhibition [36] 28.2%

COc1cccc(/C=N/Nc2ncc(C(F)(F)F)cc2Cl)c1O
inactive: inhibition [8] 16.3% | inhibition [19] 7.89% | inhibition [20] 9.3% | inhibition [21] 12.8%
active: inhibition [6] 12.9% | inhibition [7] 16.2%
